Measurements published in the supplement of paper PMC10849652.
Targets with a hit are over-represented here; the source holds about 7,900 in all. About 0.6% of all pairs of compound and target were hits.

These targets were tested with CC1=C(C=C(C=C1)NC(=O)C2=CC(=CC=C2)C(C)(C)C#N)NC3=CC4=C(C=C3)N=CN(C4=O)C (assay: log2 fold change, soluble protein after heating vs DMSO (PISA); higher = thermal stabilisation; K562 cells, 10 uM, 30 min; active = over 0.2 and 3.5 SD of the protein, either way, in both replicates (recomputed)).
Outline: (§1)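 K562 cells at 2×10^6 cells/mL were treated for 30 min with 10 μM compound, and aliquots were heated for 3 min over 48°C-58°C before pooling. Extraction used PBS with 0.5% NP-40 at 4°C, and soluble protein was the supernatant after 21,000xg for 90 min, measured by TMTpro 16plex LC-MS/MS with channel sums equalised. Thermal stability values, relative to control samples and from duplicates, are log2 fold changes.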

UniProt Q8N668, sequence (Q8N668 whole entry, looked up): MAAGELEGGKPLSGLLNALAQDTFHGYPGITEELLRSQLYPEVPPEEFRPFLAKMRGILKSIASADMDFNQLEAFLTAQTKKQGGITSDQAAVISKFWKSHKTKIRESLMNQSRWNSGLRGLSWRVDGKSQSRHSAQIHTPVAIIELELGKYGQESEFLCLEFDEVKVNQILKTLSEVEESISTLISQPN
UniProt Q9UIV1, sequence (Q9UIV1 whole entry, looked up): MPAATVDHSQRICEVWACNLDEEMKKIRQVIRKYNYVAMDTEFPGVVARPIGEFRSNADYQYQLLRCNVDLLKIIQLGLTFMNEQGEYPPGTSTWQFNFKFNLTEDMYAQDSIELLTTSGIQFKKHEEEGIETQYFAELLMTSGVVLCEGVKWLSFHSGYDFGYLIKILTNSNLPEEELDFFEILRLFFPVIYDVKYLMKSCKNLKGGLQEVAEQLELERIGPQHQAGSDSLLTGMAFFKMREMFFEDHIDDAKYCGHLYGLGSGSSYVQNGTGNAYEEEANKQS
UniProt Q13901, sequence (Q13901 whole entry, looked up): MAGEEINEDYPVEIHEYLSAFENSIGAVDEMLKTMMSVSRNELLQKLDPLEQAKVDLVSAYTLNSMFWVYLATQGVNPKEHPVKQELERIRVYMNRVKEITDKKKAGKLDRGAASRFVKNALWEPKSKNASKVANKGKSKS
UniProt Q16740, sequence (Q16740 whole entry, looked up): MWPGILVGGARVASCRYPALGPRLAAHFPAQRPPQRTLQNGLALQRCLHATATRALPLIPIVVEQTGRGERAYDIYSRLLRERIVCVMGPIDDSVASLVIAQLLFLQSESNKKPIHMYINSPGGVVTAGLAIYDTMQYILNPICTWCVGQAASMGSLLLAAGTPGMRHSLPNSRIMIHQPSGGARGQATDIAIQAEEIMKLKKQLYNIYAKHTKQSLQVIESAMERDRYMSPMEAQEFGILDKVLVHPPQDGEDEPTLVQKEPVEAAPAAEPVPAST
UniProt Q8N1A6, sequence (Q8N1A6 whole entry, looked up): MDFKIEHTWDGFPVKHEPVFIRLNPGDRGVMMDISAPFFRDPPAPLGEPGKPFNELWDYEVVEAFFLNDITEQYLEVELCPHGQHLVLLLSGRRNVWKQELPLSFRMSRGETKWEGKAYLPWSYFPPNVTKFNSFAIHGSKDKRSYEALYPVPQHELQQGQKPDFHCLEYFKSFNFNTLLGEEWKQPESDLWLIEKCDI
UniProt O75208, sequence (O75208 whole entry, looked up): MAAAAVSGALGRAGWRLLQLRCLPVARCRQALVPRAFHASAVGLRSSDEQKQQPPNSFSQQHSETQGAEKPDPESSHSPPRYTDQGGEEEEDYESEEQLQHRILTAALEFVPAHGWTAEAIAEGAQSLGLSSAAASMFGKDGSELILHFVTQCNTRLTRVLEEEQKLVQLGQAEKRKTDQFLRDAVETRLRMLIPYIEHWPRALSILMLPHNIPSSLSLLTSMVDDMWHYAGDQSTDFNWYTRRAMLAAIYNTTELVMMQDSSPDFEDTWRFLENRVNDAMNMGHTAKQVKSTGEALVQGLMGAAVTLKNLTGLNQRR
UniProt O14757, sequence (O14757 whole entry, looked up): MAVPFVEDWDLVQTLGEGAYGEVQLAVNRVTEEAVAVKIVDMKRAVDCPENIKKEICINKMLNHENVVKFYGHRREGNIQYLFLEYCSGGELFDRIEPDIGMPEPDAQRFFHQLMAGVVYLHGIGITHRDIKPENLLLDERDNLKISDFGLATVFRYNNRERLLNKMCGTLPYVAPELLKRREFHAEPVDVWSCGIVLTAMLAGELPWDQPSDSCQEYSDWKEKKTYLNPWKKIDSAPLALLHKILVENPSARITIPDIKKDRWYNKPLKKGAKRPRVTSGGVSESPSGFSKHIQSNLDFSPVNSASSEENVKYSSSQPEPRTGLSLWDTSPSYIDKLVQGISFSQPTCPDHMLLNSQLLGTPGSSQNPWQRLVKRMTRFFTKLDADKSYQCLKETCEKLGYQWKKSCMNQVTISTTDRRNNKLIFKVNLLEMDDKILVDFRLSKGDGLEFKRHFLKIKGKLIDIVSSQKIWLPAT
UniProt Q9HAW4, sequence (Q9HAW4 whole entry, looked up): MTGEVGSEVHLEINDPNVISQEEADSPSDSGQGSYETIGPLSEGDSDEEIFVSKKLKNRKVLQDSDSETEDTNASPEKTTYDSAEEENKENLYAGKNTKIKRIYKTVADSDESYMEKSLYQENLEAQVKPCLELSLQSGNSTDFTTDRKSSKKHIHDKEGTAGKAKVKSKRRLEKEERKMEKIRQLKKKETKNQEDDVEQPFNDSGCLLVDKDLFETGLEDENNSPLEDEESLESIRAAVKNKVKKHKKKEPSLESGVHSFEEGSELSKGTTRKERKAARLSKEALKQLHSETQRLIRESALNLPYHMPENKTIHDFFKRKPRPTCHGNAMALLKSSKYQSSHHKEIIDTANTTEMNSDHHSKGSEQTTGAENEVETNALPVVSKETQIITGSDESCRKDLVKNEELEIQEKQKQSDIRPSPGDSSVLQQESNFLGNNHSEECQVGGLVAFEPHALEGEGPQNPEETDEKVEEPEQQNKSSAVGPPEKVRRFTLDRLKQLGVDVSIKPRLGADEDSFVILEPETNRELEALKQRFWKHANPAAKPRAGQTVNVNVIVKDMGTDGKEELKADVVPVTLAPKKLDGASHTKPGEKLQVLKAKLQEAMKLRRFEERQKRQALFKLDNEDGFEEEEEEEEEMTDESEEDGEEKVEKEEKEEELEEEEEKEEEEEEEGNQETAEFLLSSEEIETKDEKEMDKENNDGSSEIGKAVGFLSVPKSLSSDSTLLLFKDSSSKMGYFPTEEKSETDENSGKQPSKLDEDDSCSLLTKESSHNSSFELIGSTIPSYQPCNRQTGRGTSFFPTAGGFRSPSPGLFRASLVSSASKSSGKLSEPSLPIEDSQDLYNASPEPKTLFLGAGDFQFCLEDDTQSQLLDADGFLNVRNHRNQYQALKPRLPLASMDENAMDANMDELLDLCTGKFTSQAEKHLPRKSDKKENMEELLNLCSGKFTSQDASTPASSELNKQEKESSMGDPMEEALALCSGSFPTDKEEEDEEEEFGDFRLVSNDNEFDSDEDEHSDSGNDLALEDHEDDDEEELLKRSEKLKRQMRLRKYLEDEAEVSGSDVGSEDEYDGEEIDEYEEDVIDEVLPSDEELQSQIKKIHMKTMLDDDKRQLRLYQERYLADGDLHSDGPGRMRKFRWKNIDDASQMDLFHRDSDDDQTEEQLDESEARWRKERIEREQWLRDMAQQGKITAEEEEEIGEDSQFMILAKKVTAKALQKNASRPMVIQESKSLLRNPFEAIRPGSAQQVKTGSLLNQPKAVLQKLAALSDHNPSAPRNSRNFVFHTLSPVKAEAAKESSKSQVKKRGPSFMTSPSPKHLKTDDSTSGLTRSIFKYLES
UniProt P50750, sequence (P50750 whole entry, looked up): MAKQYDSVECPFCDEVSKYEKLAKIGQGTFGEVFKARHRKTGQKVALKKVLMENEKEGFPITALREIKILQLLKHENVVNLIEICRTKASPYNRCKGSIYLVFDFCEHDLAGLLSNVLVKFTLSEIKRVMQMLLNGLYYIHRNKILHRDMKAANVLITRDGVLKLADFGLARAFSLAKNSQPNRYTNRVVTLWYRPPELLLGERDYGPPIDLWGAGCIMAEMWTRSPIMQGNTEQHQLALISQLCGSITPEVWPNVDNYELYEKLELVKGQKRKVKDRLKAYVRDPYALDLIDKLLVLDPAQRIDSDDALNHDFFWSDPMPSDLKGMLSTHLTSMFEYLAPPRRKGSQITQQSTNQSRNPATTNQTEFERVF
UniProt P35219, sequence (P35219 whole entry, looked up): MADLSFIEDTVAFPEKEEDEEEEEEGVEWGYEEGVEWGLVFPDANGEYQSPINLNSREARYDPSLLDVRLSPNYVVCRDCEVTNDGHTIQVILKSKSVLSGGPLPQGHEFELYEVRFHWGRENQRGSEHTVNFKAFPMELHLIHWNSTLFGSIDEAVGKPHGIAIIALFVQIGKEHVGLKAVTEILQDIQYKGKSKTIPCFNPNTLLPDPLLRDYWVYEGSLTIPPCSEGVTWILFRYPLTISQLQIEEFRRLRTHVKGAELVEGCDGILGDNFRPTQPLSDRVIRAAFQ
UniProt P30305, sequence (P30305 whole entry, looked up): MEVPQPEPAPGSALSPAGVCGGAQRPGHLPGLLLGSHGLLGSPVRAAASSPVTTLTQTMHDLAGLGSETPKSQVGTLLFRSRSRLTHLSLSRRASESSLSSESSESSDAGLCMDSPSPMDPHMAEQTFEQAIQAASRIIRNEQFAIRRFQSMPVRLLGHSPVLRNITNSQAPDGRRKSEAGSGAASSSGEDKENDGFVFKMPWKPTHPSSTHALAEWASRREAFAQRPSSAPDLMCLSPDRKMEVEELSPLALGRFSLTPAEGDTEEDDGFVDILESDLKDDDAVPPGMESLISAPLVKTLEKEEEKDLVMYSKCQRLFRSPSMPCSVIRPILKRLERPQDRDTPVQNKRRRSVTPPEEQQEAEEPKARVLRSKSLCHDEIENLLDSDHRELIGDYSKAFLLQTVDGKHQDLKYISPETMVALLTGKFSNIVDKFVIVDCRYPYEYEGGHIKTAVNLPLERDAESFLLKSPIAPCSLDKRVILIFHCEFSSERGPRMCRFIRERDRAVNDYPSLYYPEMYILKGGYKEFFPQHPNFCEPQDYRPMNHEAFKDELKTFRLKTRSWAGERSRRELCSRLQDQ
UniProt Q9NRR8, sequence (Q9NRR8 whole entry, looked up): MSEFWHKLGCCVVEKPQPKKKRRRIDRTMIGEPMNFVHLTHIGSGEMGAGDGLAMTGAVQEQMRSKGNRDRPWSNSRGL
UniProt Q00534, sequence (Q00534 whole entry, looked up): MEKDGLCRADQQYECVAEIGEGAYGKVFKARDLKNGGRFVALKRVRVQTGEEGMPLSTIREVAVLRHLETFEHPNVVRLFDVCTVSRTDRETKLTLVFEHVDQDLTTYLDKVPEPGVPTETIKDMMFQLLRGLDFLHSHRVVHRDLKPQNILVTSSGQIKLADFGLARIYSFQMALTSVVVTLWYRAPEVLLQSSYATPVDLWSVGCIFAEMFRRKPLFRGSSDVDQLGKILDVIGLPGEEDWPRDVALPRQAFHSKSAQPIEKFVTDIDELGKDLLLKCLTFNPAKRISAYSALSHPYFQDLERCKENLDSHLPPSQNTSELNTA

| Target | log2 fold change |
| --- | --- |
| CLCN7 (UniProt P51798) | 0.027 (inactive) |
| CCZ1 (UniProt P86791) | -0.005 (inactive) |
| C1D (UniProt Q13901) | 0.058 (inactive) |
| CNOT7 (UniProt Q9UIV1) | 0.046 (inactive) |
| CDC42BPA isoform 6 (UniProt Q5VT25) | 0.151 (inactive) |
| COMMD1 (UniProt Q8N668) | 0.037 (inactive) |
| CETN3 (UniProt O15182) | 0.001 (inactive) |
| C4orf33 (UniProt Q8N1A6) | -0.101 (inactive) |
| CDK9 isoform 2 (UniProt P50750) | 0.053 (inactive) |
| CDC25B isoform 4 (UniProt P30305) | 0.203 (inactive) |
| CHEK1 (UniProt O14757) | -0.023 (inactive) |
| CD53 (UniProt P19397) | -0.062 (inactive) |
| CRTC2 (UniProt Q53ET0) | 0.055 (inactive) |
| CDK4 (UniProt P11802) | -0.077 (inactive) |
| CNOT1 (UniProt A5YKK6) | 0.016 (inactive) |
| CPSF1 (UniProt Q10570) | -0.017 (inactive) |
| CLUH, A0A494C0R8 | 0.008 (inactive) |
| CEPT1 (UniProt Q9Y6K0) | 0.048 (inactive) |

| Target | log2 fold change |
| --- | --- |
| CELF2 isoform 3 (UniProt O95319) | 0.075 (inactive) |
| CDC42SE1 (UniProt Q9NRR8) | 0.132 (inactive) |
| CASP3 (UniProt P42574) | -0.049 (inactive) |
| CDK12 (UniProt Q9NYV4) | 0.049 (inactive) |
| COQ9 (UniProt O75208) | 0.016 (inactive) |
| COMMD2 (UniProt Q86X83) | -0.014 (inactive) |
| CDK6 (UniProt Q00534) | -0.037 (inactive) |
| CA8 (UniProt P35219) | -0.024 (inactive) |
| CA1 (UniProt P00915) | -0.028 (inactive) |
| CLSPN (UniProt Q9HAW4) | -0.048 (inactive) |
| CCNH (UniProt P51946) | -0.023 (inactive) |
| CLPP (UniProt Q16740) | -0.002 (inactive) |
| CHD4 isoform 2 (UniProt Q14839) | 0.011 (inactive) |
| CAMSAP1 isoform 3 (UniProt Q5T5Y3) | 0.03 (inactive) |
| CCDC57 (UniProt Q2TAC2) | 0.004 (inactive) |
| CHST11 (UniProt Q9NPF2) | 0.019 (inactive) |
| CRLF3 (UniProt Q8IUI8) | 0.05 (inactive) |
| CAD (UniProt P27708) | -0.047 (inactive) |

The targets below were run with CC1=C(C=C(C=C1)NC(=O)C2=CC(=CC=C2)N(C)C)NC(=O)C3=CC=C(C=C3)O in the same assay as above.
Outline: as §1

| Target | log2 fold change |
| --- | --- |
| CLCN7 (UniProt P51798) | -0.026 (inactive) |
| CCZ1 (UniProt P86791) | -0.029 (inactive) |
| C1D (UniProt Q13901) | 0.002 (inactive) |
| CNOT7 (UniProt Q9UIV1) | -0.043 (inactive) |
| CDC42BPA isoform 6 (UniProt Q5VT25) | -0.079 (inactive) |
| COMMD1 (UniProt Q8N668) | -0.064 (inactive) |
| CETN3 (UniProt O15182) | 0.012 (inactive) |
| C4orf33 (UniProt Q8N1A6) | 0.04 (inactive) |
| CDK9 isoform 2 (UniProt P50750) | -0.067 (inactive) |
| CDC25B isoform 4 (UniProt P30305) | -0.022 (inactive) |
| CHEK1 (UniProt O14757) | -0.013 (inactive) |
| CD53 (UniProt P19397) | -0.099 (inactive) |
| CRTC2 (UniProt Q53ET0) | 0.055 (inactive) |
| CDK4 (UniProt P11802) | -0.003 (inactive) |
| CNOT1 (UniProt A5YKK6) | -0.007 (inactive) |
| CPSF1 (UniProt Q10570) | 0 (inactive) |
| CLUH, A0A494C0R8 | -0.077 (inactive) |
| CEPT1 (UniProt Q9Y6K0) | 0.068 (inactive) |

| Target | log2 fold change |
| --- | --- |
| CELF2 isoform 3 (UniProt O95319) | 0.01 (inactive) |
| CDC42SE1 (UniProt Q9NRR8) | 0.059 (inactive) |
| CASP3 (UniProt P42574) | 0.086 (inactive) |
| CDK12 (UniProt Q9NYV4) | -0.001 (inactive) |
| COQ9 (UniProt O75208) | 0.045 (inactive) |
| COMMD2 (UniProt Q86X83) | -0.051 (inactive) |
| CDK6 (UniProt Q00534) | 0.01 (inactive) |
| CA8 (UniProt P35219) | -0.081 (inactive) |
| CA1 (UniProt P00915) | -0.008 (inactive) |
| CLSPN (UniProt Q9HAW4) | 0.003 (inactive) |
| CCNH (UniProt P51946) | 0.007 (inactive) |
| CLPP (UniProt Q16740) | -0.004 (inactive) |
| CHD4 isoform 2 (UniProt Q14839) | -0.028 (inactive) |
| CAMSAP1 isoform 3 (UniProt Q5T5Y3) | -0.009 (inactive) |
| CCDC57 (UniProt Q2TAC2) | 0.02 (inactive) |
| CHST11 (UniProt Q9NPF2) | 0.099 (inactive) |
| CRLF3 (UniProt Q8IUI8) | -0.015 (inactive) |
| CAD (UniProt P27708) | -0.009 (inactive) |
